{"source": "paper PMC10812921", "about": "“Transcriptional Coactivator BOB1 (OBF1, OCA-B) Modulates the Specificity of DNA Recognition by the POU-Domain Factors OCT1 and OCT2 in a Monomeric Configuration”", "data": [{"biological_target": "POU1 (OCT1 POU domain) (human, UniProt P14859 260-458)", "sequence (P14859 260-458)": "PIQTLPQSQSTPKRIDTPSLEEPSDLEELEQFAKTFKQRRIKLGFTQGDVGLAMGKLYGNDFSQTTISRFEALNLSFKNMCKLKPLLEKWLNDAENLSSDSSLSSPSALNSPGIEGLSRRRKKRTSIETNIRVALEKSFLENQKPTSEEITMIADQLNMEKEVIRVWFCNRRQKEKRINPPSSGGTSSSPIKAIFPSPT", "assay": "EMSA-SELEX-seq; no BOB1; 20 mM Tris-HCl pH 7.6, 140 mM NaCl, 10% glycerol, 0.5 mM EDTA, 0.05% Triton X-100, 0.1 mg/mL BSA, 0.1 mg/mL poly(dI-dC), 5 mM DTT, room temperature, 20 min; high values mean tight binding", "settings": "protein: recombinant; dsDNA, one strand shown", "in_short": "(§1)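 Binding preference means the percentage of sequenced 8-mers matching a motif pattern. Tagged POU-domain proteins (30 ng), expressed in E. coli BL21, purified under denaturing conditions and renatured, were mixed with 300 ng of a PCR-amplified double-stranded random 35-nt library, with or without 28 ng coactivator protein, for 20 min at RT in 20 μL Tris–HCl pH 7.6 binding buffer. Selection was repeated over four rounds of excising complex bands from native 6% PAGE, eluting and PCR amplification, followed by Illumina sequencing.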", "values": [{"sequence": "ATCGCAAA", "binding signal": "0.0515 % of ANNNNAAN 8-mers"}, {"sequence": "AAGAGAAA", "binding signal": "0.0511 % of ANNNNAAN 8-mers"}, {"sequence": "ACACAAAA", "binding signal": "0.0454 % of ANNNNAAN 8-mers"}, {"sequence": "ACAGAAAG", "binding signal": "0.0297 % of ANNNNAAN 8-mers"}, {"sequence": "AATTGAAG", "binding signal": "0.069 % of ANNNNAAN 8-mers"}, {"sequence": "ACTGAAAT", "binding signal": "0.0522 % of ANNNNAAN 8-mers"}, {"sequence": "ACAAGAAA", "binding signal": "0.0366 % of ANNNNAAN 8-mers"}, {"sequence": "AAGCAAAC", "binding signal": "0.0606 % of ANNNNAAN 8-mers"}, {"sequence": "ACCTTAAG", "binding signal": "0.0198 % of ANNNNAAN 8-mers"}, {"sequence": "ATAGCAAT", "binding signal": "0.0515 % of ANNNNAAN 8-mers"}, {"sequence": "ATCTAAAG", "binding signal": "0.0412 % of ANNNNAAN 8-mers"}, {"sequence": "ACTCCAAT", "binding signal": "0.0294 % of ANNNNAAN 8-mers"}, {"sequence": "AAATGAAT", "binding signal": "0.256 % of ANNNNAAN 8-mers"}, {"sequence": "ATACCAAA", "binding signal": "0.0397 % of ANNNNAAN 8-mers"}, {"sequence": "ACTCTAAT", "binding signal": "0.0488 % of ANNNNAAN 8-mers"}, {"sequence": "AATCAAAT", "binding signal": "0.295 % of ANNNNAAN 8-mers"}, {"sequence": "ATCGCAAT", "binding signal": "0.0336 % of ANNNNAAN 8-mers"}, {"sequence": "ACATGAAG", "binding signal": "0.0378 % of ANNNNAAN 8-mers"}, {"sequence": "ATGCTAAG", "binding signal": "0.149 % of ANNNNAAN 8-mers"}, {"sequence": "ATGTTAAG", "binding signal": "0.128 % of ANNNNAAN 8-mers"}, {"sequence": "ACGTTAAT", "binding signal": "0.112 % of ANNNNAAN 8-mers"}, {"sequence": "AGGTGAAG", "binding signal": "0.04 % of ANNNNAAN 8-mers"}, {"sequence": "AGATCAAA", "binding signal": "0.0393 % of ANNNNAAN 8-mers"}, {"sequence": "ATGCCAAT", "binding signal": "0.0648 % of ANNNNAAN 8-mers"}, {"sequence": "AGTCTAAT", "binding signal": "0.147 % of ANNNNAAN 8-mers"}, {"sequence": "ACAACAAT", "binding signal": "0.0248 % of ANNNNAAN 8-mers"}, {"sequence": "ACTTTAAG", "binding signal": "0.0336 % of ANNNNAAN 8-mers"}, {"sequence": "ACACTAAC", "binding signal": "0.0137 % of ANNNNAAN 8-mers"}, {"sequence": "ACTACAAT", "binding signal": "0.0309 % of ANNNNAAN 8-mers"}, {"sequence": "AGTTGAAC", "binding signal": "0.0259 % of ANNNNAAN 8-mers"}, {"sequence": "ATTCGAAT", "binding signal": "0.117 % of ANNNNAAN 8-mers"}, {"sequence": "AGGAGAAA", "binding signal": "0.0572 % of ANNNNAAN 8-mers"}, {"sequence": "AAAAGAAA", "binding signal": "0.106 % of ANNNNAAN 8-mers"}, {"sequence": "AGATGAAA", "binding signal": "0.0629 % of ANNNNAAN 8-mers"}, {"sequence": "ATCCCAAC", "binding signal": "0.0137 % of ANNNNAAN 8-mers"}, {"sequence": "AGAGTAAC", "binding signal": "0.0206 % of ANNNNAAN 8-mers"}, {"sequence": "AGCTGAAA", "binding signal": "0.0267 % of ANNNNAAN 8-mers"}, {"sequence": "ACCCCAAA", "binding signal": "0.0198 % of ANNNNAAN 8-mers"}, {"sequence": "AAACAAAT", "binding signal": "0.352 % of ANNNNAAN 8-mers"}]}, {"biological_target": "T1, POU2 (OCT2 POU domain) (human, UniProt P09086 175-386)", "T1 sequence": "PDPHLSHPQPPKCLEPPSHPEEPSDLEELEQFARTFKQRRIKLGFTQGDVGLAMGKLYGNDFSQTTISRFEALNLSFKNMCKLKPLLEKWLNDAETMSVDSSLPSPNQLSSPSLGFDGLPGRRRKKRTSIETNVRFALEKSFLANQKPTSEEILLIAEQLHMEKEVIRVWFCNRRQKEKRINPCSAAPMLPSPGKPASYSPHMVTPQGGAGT", "assay": "EMSA-SELEX-seq; no BOB1; 20 mM Tris-HCl pH 7.6, 140 mM NaCl, 10% glycerol, 0.5 mM EDTA, 0.05% Triton X-100, 0.1 mg/mL BSA, 0.1 mg/mL poly(dI-dC), 5 mM DTT, room temperature, 20 min; high values mean tight binding", "settings": "protein: recombinant; dsDNA, one strand shown", "in_short": "as §1", "values": [{"sequence": "ATCGCAAA", "binding signal": "0.0478 % of ANNNNAAN 8-mers"}, {"sequence": "AAGAGAAA", "binding signal": "0.0621 % of ANNNNAAN 8-mers"}, {"sequence": "ACACAAAA", "binding signal": "0.0374 % of ANNNNAAN 8-mers"}, {"sequence": "ACAGAAAG", "binding signal": "0.0236 % of ANNNNAAN 8-mers"}, {"sequence": "AATTGAAG", "binding signal": "0.0725 % of ANNNNAAN 8-mers"}, {"sequence": "ACTGAAAT", "binding signal": "0.0639 % of ANNNNAAN 8-mers"}, {"sequence": "ACAAGAAA", "binding signal": "0.0437 % of ANNNNAAN 8-mers"}, {"sequence": "AAGCAAAC", "binding signal": "0.0386 % of ANNNNAAN 8-mers"}, {"sequence": "ACCTTAAG", "binding signal": "0.0219 % of ANNNNAAN 8-mers"}, {"sequence": "ATAGCAAT", "binding signal": "0.0495 % of ANNNNAAN 8-mers"}, {"sequence": "ATCTAAAG", "binding signal": "0.0397 % of ANNNNAAN 8-mers"}, {"sequence": "ACTCCAAT", "binding signal": "0.0219 % of ANNNNAAN 8-mers"}, {"sequence": "AAATGAAT", "binding signal": "0.273 % of ANNNNAAN 8-mers"}, {"sequence": "ATACCAAA", "binding signal": "0.0541 % of ANNNNAAN 8-mers"}, {"sequence": "ACTCTAAT", "binding signal": "0.0604 % of ANNNNAAN 8-mers"}, {"sequence": "AATCAAAT", "binding signal": "0.212 % of ANNNNAAN 8-mers"}, {"sequence": "ATCGCAAT", "binding signal": "0.0391 % of ANNNNAAN 8-mers"}, {"sequence": "ACATGAAG", "binding signal": "0.0449 % of ANNNNAAN 8-mers"}, {"sequence": "ATGCTAAG", "binding signal": "0.156 % of ANNNNAAN 8-mers"}, {"sequence": "ATGTTAAG", "binding signal": "0.146 % of ANNNNAAN 8-mers"}, {"sequence": "ACGTTAAT", "binding signal": "0.163 % of ANNNNAAN 8-mers"}, {"sequence": "AGGTGAAG", "binding signal": "0.0386 % of ANNNNAAN 8-mers"}, {"sequence": "AGATCAAA", "binding signal": "0.0483 % of ANNNNAAN 8-mers"}, {"sequence": "ATGCCAAT", "binding signal": "0.0857 % of ANNNNAAN 8-mers"}, {"sequence": "AGTCTAAT", "binding signal": "0.166 % of ANNNNAAN 8-mers"}, {"sequence": "ACAACAAT", "binding signal": "0.0305 % of ANNNNAAN 8-mers"}, {"sequence": "ACTTTAAG", "binding signal": "0.0299 % of ANNNNAAN 8-mers"}, {"sequence": "ACACTAAC", "binding signal": "0.0132 % of ANNNNAAN 8-mers"}, {"sequence": "ACTACAAT", "binding signal": "0.0282 % of ANNNNAAN 8-mers"}, {"sequence": "AGTTGAAC", "binding signal": "0.0253 % of ANNNNAAN 8-mers"}, {"sequence": "ATTCGAAT", "binding signal": "0.137 % of ANNNNAAN 8-mers"}, {"sequence": "AGGAGAAA", "binding signal": "0.0541 % of ANNNNAAN 8-mers"}, {"sequence": "AAAAGAAA", "binding signal": "0.084 % of ANNNNAAN 8-mers"}, {"sequence": "AGATGAAA", "binding signal": "0.0558 % of ANNNNAAN 8-mers"}, {"sequence": "ATCCCAAC", "binding signal": "0.0213 % of ANNNNAAN 8-mers"}, {"sequence": "AGAGTAAC", "binding signal": "0.0322 % of ANNNNAAN 8-mers"}, {"sequence": "AGCTGAAA", "binding signal": "0.0293 % of ANNNNAAN 8-mers"}, {"sequence": "ACCCCAAA", "binding signal": "0.0104 % of ANNNNAAN 8-mers"}, {"sequence": "AAACAAAT", "binding signal": "0.266 % of ANNNNAAN 8-mers"}]}]}
